Assay outcomes as filed in PubChem BioAssay.
The list is not random: actives were taken first. Their share in the collection is about 2.8%.
TRPM1 prom inh: inhibitors of MITF-driven TRPM1 promoter in melanoma cells. actives 0.83% (n = 330,000). SK-MEL-5 TRPM1 promoter luciferase, 24 h. inhibition, % at 12.5 µM. AID 488899;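 active = mean inhibition across replicates of 60% or more, whatever share of single replicates reaches that level; inconclusive = some that reach 60%, reason not given; inactive = mean inhibition across replicates below 60%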
HIF-2a block: HIF-2a inhibition; inhibition, % at 18.8 µM; 786-0 RCC cells HIF-2a reporter, luciferase luminescence, overnight; actives 0.72% (n = 360,000);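 active = inhibition of the luminescence signal of 40% or more relative to plate controls, in a single-dose primary screen at 18.75 µM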
KKLEB tox: CF airway cell cytotoxicity counter-screen. actives 0.36% (n = 360,000). KKLEB CF airway cells viability, ATPlite luminescence, overnight; hits give low values; cells stimulated with P. aeruginosa culture filtrate. activity change (cytotoxicity), % at 5 µM;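 active = corrected activity change at or below -50% at 5 µM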
CF NFkB block: cystic fibrosis NF-kB activation inhibition. actives 0.86% (n = 360,000). KKLEB NF-kB-GFP reporter, PAF-induced, GFP fluorescence overnight. inhibition, % at 5 µM. AID 588850;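 active = at least 50% inhibition at 5 µM, scaled per plate between neutral and stimulator controls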;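 also: PAF is a Pseudomonas aeruginosa culture filtrate used as stimulus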
Peg3 prom inh: inhibitors of Peg3 promoter; actives 1.7% (n = 360,000); AID 588405; HeLa PEG-Prom luciferase reporter, luminescence, overnight; inhibition, % at 20 µM;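 active = inhibition of at least 50% at 20 µM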
Shn3 3UTR inh: reduces Shn3 3'UTR luciferase signal in osteoblasts; actives 0.52% (n = 360,000); Clone20 osteoblast Shn3 3'UTR firefly luciferase, 24 h; inhibition, % at 12.5 µM; AID 588674;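 active = mean inhibition of at least 75% with every replicate also reaching 75%; inconclusive = mean inhibition at least 75% but some replicate below; inactive = mean inhibition below 75%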
Mdm2 MdmX conf: confirmation of inhibitors of human Mdm2/MdmX interaction, set 2; shares compounds with HIF-2a block; SaOS-2 split-luciferase Mdm2/MdmX complementation, luminescence; inhibition, % at 8 µM; actives 99% (n = 740);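 active = mean inhibition of the luminescence signal across two replicates at or above 26 percent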
HIF-2a conf: HIF-2a inhibition, single concentration confirmation | actives 56% (n = 1,800) | inhibition, % at 18.8 µM | shares compounds with HIF-2a block | 786-0 RCC cells, HIF-2a luciferase reporter luminescence, overnight | AID 651580;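 active = mean inhibition across four replicates of at least 40 percent at the single tested concentration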
HIF-1a counter: counter-screen for HIF-2a inhibitors: HIF-1a inhibition in MiaPaCa-2 cells; shares compounds with HIF-2a block; AID 651589; inhibition, % at 18.8 µM; actives 72% (n = 1,800); MiaPaCa-2 HIF-1a luciferase reporter, desferoxamine, overnight;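 active = mean inhibition of the reporter signal across four replicates at the single tested dose of 50% or more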
Hits are given with their value.

For CCOc1cc(CN2CCC(n3nccc3NC(=O)C3CC3)CC2)ccc1O the results were TRPM1 prom inh inactive, HIF-2a block inactive, KKLEB tox inactive, CF NFkB block inactive, Peg3 prom inh inactive and Shn3 3UTR inh inactive.
Screening CCC(=O)NC(c1cccs1)c1cc([N+](=O)[O-])c2cccnc2c1OC (stereo not drawn) returned HIF-2a block inactive, KKLEB tox inactive, CF NFkB block inactive, Peg3 prom inh inactive and Shn3 3UTR inh inactive.
`COc1cccc(N(C(=O)CCl)C(C(=O)NCCc2ccccc2)c2cccs2)c1` (stereo not drawn) gave TRPM1 prom inh 88.5, HIF-2a block 93.1, KKLEB tox -89.8, CF NFkB block 93.9, Peg3 prom inh 109.3, Shn3 3UTR inh inactive, HIF-2a conf 98.0 and HIF-1a counter 107.2.
`Cc1cc(C)cc(C(=O)NC(=S)Nc2ccc(-c3cc4ccccc4oc3=O)cc2)c1` gave TRPM1 prom inh inactive, HIF-2a block 82.1, KKLEB tox -56.7, CF NFkB block 57.2, Peg3 prom inh inactive, Shn3 3UTR inh inactive, HIF-2a conf 75.5 and HIF-1a counter inactive.
For Cc1ccc(-c2cc(-c3ccccc3)nc(Cl)n2)cc1 the results were TRPM1 prom inh inactive, HIF-2a block inactive, KKLEB tox inactive, CF NFkB block inactive, Peg3 prom inh inactive and Shn3 3UTR inh inactive.
`NC(=O)c1cc2ccncc2c2ccccc12` gave TRPM1 prom inh inactive, HIF-2a block inactive, KKLEB tox inactive, CF NFkB block 79.4, Peg3 prom inh inactive, Shn3 3UTR inh inactive and Mdm2 MdmX conf 98.0.
`COC(=O)c1nccnc1N` gave TRPM1 prom inh inactive, HIF-2a block inactive, KKLEB tox inactive, CF NFkB block inactive, Peg3 prom inh inactive and Shn3 3UTR inh inactive.
`CCN(CC)C(=O)C1=C(C)N(Cc2ccc(C(C)(C)C)cc2)C(=O)C(CC(=O)NCCCCc2ccccc2)C1` (stereo not drawn) gave HIF-2a block inactive, KKLEB tox inactive, CF NFkB block inactive, Peg3 prom inh inactive and Shn3 3UTR inh inactive.
`O=C(O)/C=C/c1ccc(-n2ccnc2)cc1` gave TRPM1 prom inh inactive, HIF-2a block inactive, KKLEB tox inactive, CF NFkB block inactive, Peg3 prom inh inactive and Shn3 3UTR inh inactive.
`Cn1nnnc1Sc1ncnc2scc(-c3ccc([N+](=O)[O-])cc3)c12` gave TRPM1 prom inh 98.4, HIF-2a block 91.6, KKLEB tox -63.2, CF NFkB block 71.4, Peg3 prom inh 102.2, Shn3 3UTR inh inactive, Mdm2 MdmX conf 102.7, HIF-2a conf 97.2 and HIF-1a counter 100.5.
`Cc1ccc(NC(=O)c2nc[nH]c2C(=O)NCCCCCNC(=O)OC(C)(C)C)cc1` gave TRPM1 prom inh inactive, HIF-2a block inactive, KKLEB tox inactive, CF NFkB block inactive, Peg3 prom inh inactive and Shn3 3UTR inh inactive.
`CCOC(=O)N1CCN(S(=O)(=O)/C=C/c2ccccc2)CC1` gave TRPM1 prom inh inactive, HIF-2a block inactive, KKLEB tox inactive, CF NFkB block inactive, Peg3 prom inh inactive and Shn3 3UTR inh inactive.
For Cc1cc2oc(=O)cc(Cn3ncc(Cl)c(Cl)c3=O)c2cc1Cl the results were TRPM1 prom inh 83, HIF-2a block inactive, KKLEB tox -69, CF NFkB block 88, Peg3 prom inh 106, Shn3 3UTR inh 97 and Mdm2 MdmX conf 103.
For C(#CC12CC3CC(CC(C3)C1)C2)CN1CCOCC1 the results were TRPM1 prom inh inactive, HIF-2a block 41, KKLEB tox inactive, CF NFkB block inactive, Peg3 prom inh inactive, Shn3 3UTR inh inactive, HIF-2a conf inactive and HIF-1a counter inactive.
For Nc1ncnc2c(C3OC(CO)C(O)C3O)c[nH]c12 (stereo not drawn) the results were HIF-2a block 50, KKLEB tox -53, CF NFkB block 83, Peg3 prom inh 96, Shn3 3UTR inh 93, HIF-2a conf inactive and HIF-1a counter 106.
Screening N#Cc1cccc(C=C(C(=O)c2ccccc2)c2ccccc2)c1 returned HIF-2a block 40.8, HIF-2a conf inactive and HIF-1a counter inactive.
Screening COCCCNC(=O)c1ccc(-n2nc(C(F)(F)F)cc2-c2cccs2)cc1 returned TRPM1 prom inh inactive, HIF-2a block 48.8, KKLEB tox inactive, CF NFkB block inactive, Peg3 prom inh inactive, Shn3 3UTR inh inactive, HIF-2a conf inactive and HIF-1a counter inactive.
NC(=O)C(C(=O)/C=C/c1ccc(Cl)cc1)=C1SCCS1 was read as TRPM1 prom inh inactive, HIF-2a block inactive, KKLEB tox inactive, CF NFkB block inactive, Peg3 prom inh 61.3 and Mdm2 MdmX conf 102.0.
For OCc1ccccc1SSc1ccccc1CO the results were HIF-2a block inactive, KKLEB tox inactive, CF NFkB block inactive and Peg3 prom inh inactive.
`O=[N+]([O-])c1nn(-c2ccc3c(c2)OCCO3)n(O)c1=Nc1ccccc1` gave TRPM1 prom inh 85.5, HIF-2a block 82.2, KKLEB tox inactive, CF NFkB block inactive, Peg3 prom inh 75.6, Shn3 3UTR inh inactive, Mdm2 MdmX conf 95.5, HIF-2a conf 89.6 and HIF-1a counter 100.1.
For Cn1nnnc1Sc1ncnc2scc(-c3cccc4c3sc3ccccc34)c12 the results were TRPM1 prom inh inactive, HIF-2a block 62.4, KKLEB tox inactive, CF NFkB block inactive, Peg3 prom inh 97.6, Shn3 3UTR inh inactive, HIF-2a conf inactive and HIF-1a counter 102.4.
Screening COc1ccc(OCC(=O)Nc2ccc3c(c2)nc(CCN2CCN(c4ccccn4)CC2)n3C)cc1 returned HIF-2a block inactive, KKLEB tox inactive, CF NFkB block inactive, Peg3 prom inh inactive and Shn3 3UTR inh inactive.
O=C(N[C@H]1C/C=C\C[C@H](CC(=O)N(CCO)Cc2ccccc2)C(=O)N[C@@H](c2ccccc2)COC1=O)OCC1c2ccccc2-c2ccccc21 was read as TRPM1 prom inh inactive, HIF-2a block inactive, KKLEB tox inactive, CF NFkB block inactive, Peg3 prom inh inactive and Shn3 3UTR inh inactive.
